NOMO-1 viab: STK33 inhibitor candidate reducing NOMO-1 cell viability; inhibition, % (test concentration not listed); NOMO-1 AML viability, CellTiter-Glo luminescence, 72 h; 37,000 compounds, 7.5% hits; in the data active = inhibition above about 80%; inconclusive = no clear call, values can overlap the other calls
Hedgehog inh: blocks Sonic Hedgehog signaling. Shh-LIGHT2 Gli-luciferase reporter, 30 h. inhibition, % (no concentration beside the values). AID 2313. 22,000 compounds, 2.1% hits;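 active = mean inhibition across valid replicates above about 65%, limit read from the data; inconclusive = mean under the limit, yet half or more replicates past it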;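 note: pathway switched on by Shh-conditioned medium diluted 1 in 25 in low serum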
MITF inh: blocks MITF activity. inhibition, % (test concentration not listed). 37,000 compounds, 0.28% hits. TRPM1 promoter luciferase, luminescence, 24 h. AID 2240; in the data active = inhibition above about 85%; inconclusive = no clear call, values can overlap the other calls; inactive = below about 68%;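 note: human melanocyte line stably carrying TRPM1 promoter luciferase reporter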
Numbers stand for hits; i = inactive; ? = inconclusive; nt = not tested or not shown. Sampled rows, rich in hits. Any-hit rate of the full collection: about 7.8%.

SMILES	NOMO-1 viab	Hedgehog inh	MITF inh
Cc1ccc(S(=O)(=O)N(C)C[C@@H]2Oc3ccc(NC(=O)Nc4ccc(C(F)(F)F)cc4)cc3CC(=O)N([C@H](C)CO)C[C@H]2C)cc1	i	nt	i
O=S(=O)(Nc1nc2ccccc2nc1Nc1ccccc1F)c1ccc(Cl)cc1	i	98	i
CC1=C(C#N)C(C(F)(F)F)(C(F)(F)F)N=C(C2CCCCC2)N1	141	105	i
Cc1cc(C)c(C)c(OCC(O)Cn2cnc3ccccc32)c1 (stereo unspecified)	i	nt	i
COC(=O)Nc1ccc(S(=O)(=O)N(C)C)cc1	i	nt	i
C[C@@H]1CN([C@@H](C)CO)C(=O)c2cc(NS(=O)(=O)c3cccs3)ccc2O[C@H]1CN(C)Cc1ccc(C(=O)Nc2ccccc2N)cc1	i	nt	i
Cc1c(O)ccc(-c2[nH]ncc2-c2nncn2-c2ccccc2)c1O	i	nt	i
Cc1ccc(NC(=O)COc2ccc(C(=O)Nc3ccc(F)cc3)cc2)cc1	i	nt	i
COc1cc([N+](=O)[O-])ccc1NC(=O)CN(C)S(=O)(=O)c1ccc(C)cc1	i	nt	i
COC(=O)COc1cccc(NC(=O)c2cccs2)c1	137.2	nt	i
COc1ccc(C)cc1S(=O)(=O)N1CCC(C(=O)Nc2cccc(C(C)=O)c2)CC1	i	nt	i
C[C@H](CO)N1C[C@H](C)[C@H](CN(C)Cc2ccc3c(c2)OCO3)Oc2c(NC(=O)Nc3cccc4ccccc34)cccc2C1=O	i	i	i
COc1ccc(S(=O)(=O)Nc2ccc3c(c2)CC(=O)N([C@@H](C)CO)C[C@@H](C)[C@@H](CN(C)Cc2ccc(C(F)(F)F)cc2)O3)cc1	95	i	i
COc1ccc(NC(=O)c2ccc(N(C)S(=O)(=O)c3ccc(OC)c(OC)c3)cc2)c(OC)c1	i	nt	i
C[C@@H]1CCCCO[C@@H](CN(C)Cc2ccncc2)[C@@H](C)CN([C@H](C)CO)C(=O)c2cc(NS(=O)(=O)c3ccc(Cl)cc3)ccc2O1	i	nt	i
C[C@H](CO)N1C[C@H](C)[C@@H](CN(C)Cc2ccc(Oc3ccccc3)cc2)Oc2c(NS(=O)(=O)c3ccc(Cl)cc3)cccc2C1=O	104	i	i
C[C@H](CO)N1C[C@H](C)[C@@H](CN(C)CC2CC2)Oc2c(NC(=O)CCCCCC(=O)Nc3ccccc3N)cccc2C1=O	121	nt	i
COc1ccc(-n2c(SCC(=O)Nc3cccc(C)c3C)nnc2-c2ccccc2)cc1	i	nt	i
O=S(=O)(Cc1nc(-c2ccccc2Cl)cs1)c1cccs1	i	i	i
C[C@H](CO)N1C[C@H](C)[C@H](CN(C)Cc2ccc(Cl)c(Cl)c2)Oc2c(NC(=O)Nc3ccccc3)cccc2C1=O	i	i	i
O=C(CCN1C(=O)c2ccccc2C1=O)Nc1ccc(NC(=O)c2ccco2)cc1	i	nt	i
COc1ccccc1CCNC(=O)c1c(-c2c(F)cccc2Cl)noc1C	i	nt	i
COc1ccc(NC(=O)CSc2n[nH]c(-c3ccncc3)n2)cc1	i	nt	i
O=C(COc1ccccc1[N+](=O)[O-])Nc1ccc2oc(-c3ccc(Cl)cc3Cl)nc2c1	i	nt	i
COc1cc(O)c(C(=O)CCc2ccccc2)c(O)c1Cc1ccccc1O	?	i	108
SMILES	NOMO-1 viab	Hedgehog inh	MITF inh
C[C@@H]1CN([C@@H](C)CO)C(=O)c2cccc(NC(=O)c3ccc(-c4nccs4)cc3)c2O[C@H]1CN(C)Cc1ccc(C(=O)Nc2ccccc2N)cc1	126	nt	i
C[C@H]1CC2C([C@@H](O)C[C@@]3(C)C2CC[C@]3(O)C(=O)CO)[C@@]2(C)C=CC(=O)C=C12 (stereo partly specified)	i	i	i
C[C@@H]1CN([C@H](C)CO)C(=O)Cc2cc(NS(=O)(=O)c3ccccc3)ccc2O[C@H]1CN(C)Cc1ccc(-c2ccccc2)cc1	?	i	i
C[C@@H]1CN([C@@H](C)CO)C(=O)c2cc(NC(=O)NC3CCCCC3)ccc2O[C@H]1CN(C)Cc1ccc(C(=O)Nc2ccccc2N)cc1	i	nt	i
CCc1ccccc1NC(=O)CSc1ncnc2sc(C)c(C)c12	i	nt	i
COc1cccc(C(=O)COc2cccc(NC(=O)c3cccc([N+](=O)[O-])c3)c2)c1	?	nt	i
C[C@H]1CN([C@@H](C)CO)C(=O)c2cc(NC(=O)Nc3ccc(C(F)(F)F)cc3)ccc2O[C@@H]1CN(C)C(=O)Nc1ccc(F)cc1	i	i	i
C[C@H]1CN([C@@H](C)CO)C(=O)c2cc(NC(=O)Nc3ccc(C(F)(F)F)cc3)ccc2O[C@@H]1CN(C)C(=O)Nc1ccc(C(F)(F)F)cc1	122.1	i	i
CN1C(=O)[C@@]2(Cc3ccccc3)SSS[C@]1(CO)C(=O)N2C	108	70	91
Cn1c(SCC(=O)Nc2ccccc2-c2ccccc2)nnc1-c1ccccn1	i	nt	i
C[C@H]1CN([C@@H](C)CO)C(=O)c2cc(NC(=O)Nc3ccc(C(F)(F)F)cc3)ccc2O[C@H]1CN(C)Cc1ccc(C(=O)O)cc1	i	nt	i
COc1cccc(/C=N/n2cnnc2)c1	i	i	i
Cc1cc(C)cc(N(CC(=O)O)S(=O)(=O)c2ccccc2)c1	i	nt	i
C[C@H]1CN([C@@H](C)CO)C(=O)c2cc(NS(=O)(=O)c3ccccc3)ccc2O[C@@H]1CN(C)Cc1ccc(C(F)(F)F)cc1	i	i	i
C=C1C(=O)O[C@H]2C1[C@H](OC(=O)/C(C)=C/CO)C/C(C)=C\CC[C@@]1(CO)OC21 (stereo partly specified)	93.2	i	i
C[C@H](CO)N1C[C@H](C)[C@H](CN(C)Cc2ccc(C(=O)Nc3ccccc3N)cc2)Oc2ccc(NC(=O)Cc3ccccc3)cc2CC1=O	128	nt	i
C[C@@H]1CN([C@H](C)CO)C(=O)Cc2cc(NC(=O)Nc3ccc(C(F)(F)F)cc3)ccc2O[C@@H]1CN(C)C(=O)NC1CCCCC1	112.3	i	i
COc1cccc(OC)c1C(=O)Nc1cccc(-c2nc3ncccc3o2)c1	i	nt	i
CN(CC(=O)Nc1ccccc1C(C)(C)C)S(=O)(=O)c1ccc(Cl)cc1	i	nt	i
COc1ccc(NC(=O)CNC(=O)c2ccccc2)cc1Cl	i	nt	i
CC(NS(=O)(=O)c1ccccc1)C(=O)Nc1ccc(Cl)c(C(F)(F)F)c1 (stereo unspecified)	i	nt	i
C[C@@H]1CN([C@H](C)CO)C(=O)c2cccc(NC(=O)Nc3ccc(C(F)(F)F)cc3)c2O[C@@H]1CN(C)Cc1ccc(Oc2ccccc2)cc1	107	i	i
Cn1c(SCC(=O)Nc2ccc(C(=O)O)cc2)nnc1-c1ccc(Br)cc1	i	nt	i
COc1ccc(C(C)(C)C)cc1NC(=S)Nc1ccc(S(=O)(=O)Nc2ncccn2)cc1	i	nt	i
C[C@@H]1CN([C@H](C)CO)C(=O)c2cc(NS(=O)(=O)c3ccccc3)ccc2O[C@@H]1CN(C)Cc1ccc(C(=O)Nc2ccccc2N)cc1	108.5	nt	i
SMILES	NOMO-1 viab	Hedgehog inh	MITF inh
C[C@@H]1CN([C@H](C)CO)C(=O)c2cccc(NC(=O)Nc3ccccc3)c2O[C@@H]1CN(C)C(=O)Nc1ccc(C(F)(F)F)cc1	i	i	i
O=C(c1cc2nc(-c3ccco3)cc(C(F)(F)F)n2n1)N(Cc1ccccc1)Cc1ccccc1	i	nt	i
O=C(COc1ccc2ccccc2c1Br)Nc1ccccc1C(=O)NC1CCCCC1	i	nt	i
O=C(CSc1nnc(-c2ccccc2F)n1-c1ccccc1)Nc1ccc2cn[nH]c2c1	i	nt	i
C[C@@H]1CN([C@@H](C)CO)C(=O)c2cccc(NC(=O)Nc3ccc4c(c3)OCO4)c2O[C@@H]1CN(C)Cc1ccc(Oc2ccccc2)cc1	94.6	i	i
CNC(=O)Cc1coc2ccc3ccccc3c12	i	nt	i
C[C@H]1CN([C@@H](C)CO)C(=O)c2cc(NC(=O)Cc3ccccc3)ccc2O[C@H]1CN(C)Cc1ccc2c(c1)OCO2	95	nt	i
C[C@@H]1CN([C@H](C)CO)C(=O)c2cccc(NC(=O)Nc3ccc(C(F)(F)F)cc3)c2O[C@H]1CN(C)C(=O)Nc1ccc(F)cc1	?	i	i
COc1ccc2cc1Oc1ccc(cc1)C[C@H]1c3cc(c(OC)cc3CCN1C)Oc1c(OC)c(OC)cc3c1[C@H](C2)N(C)CC3	121	i	i
COc1ccccc1C1CC(c2ccc(C)cc2)=NN1C(=O)CCC(=O)O (stereo unspecified)	i	nt	i
CC(NS(=O)(=O)c1ccc(Br)cc1)C(=O)Nc1ccc(Cl)cc1Cl (stereo unspecified)	i	nt	i
Cc1nn(Cc2ccc(F)cc2)c(C)c1NC(=O)c1cc(-c2cccnc2)nc2c(Cl)cccc12	i	nt	i
COC(=O)COc1cccc(NC(=O)c2ccc(NC(=O)c3ccco3)cc2)c1	110	nt	i
COc1ccc(CN(C)C[C@@H]2OCCCC[C@@H](C)Oc3ccc(NS(=O)(=O)c4ccccc4)cc3C(=O)N([C@H](C)CO)C[C@@H]2C)cc1	i	nt	i

Source: PubChem (Broad Institute)
